Inconclusive results are not listed. Activity calls are given as the source filed them. Calls come from the whole dose curve; as a rule, active = well fitted curve in the direction sought with a large enough effect; inconclusive = small, poorly fitted or top-dose-only effect, or another doubt; inactive = no such curve, though single readings can be large; an effect the other way counts as inactive or inconclusive.
Columns and labels:
[1] = target: Furin (Homo sapiens) (UniProt P09958); assay: Furin counterscreen qHTS for Zika virus inhibitors (AID 1347149); note: nearly all actives have a fitted effect of over 70% in size; note: potency is the fitted concentration of half-maximal effect;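 for activity change, negative = inhibition: purified recombinant full-length human furin enzyme at 5 nM; fluorescence gain from furin cutting a BOC-RVRR-AMC peptide substrate over 15 min; top concentration of the series differs between compounds; plate controls were no-inhibitor control for no effect and no-enzyme control for full effect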
Furin (Homo sapiens), sequence (P09958 whole entry, looked up): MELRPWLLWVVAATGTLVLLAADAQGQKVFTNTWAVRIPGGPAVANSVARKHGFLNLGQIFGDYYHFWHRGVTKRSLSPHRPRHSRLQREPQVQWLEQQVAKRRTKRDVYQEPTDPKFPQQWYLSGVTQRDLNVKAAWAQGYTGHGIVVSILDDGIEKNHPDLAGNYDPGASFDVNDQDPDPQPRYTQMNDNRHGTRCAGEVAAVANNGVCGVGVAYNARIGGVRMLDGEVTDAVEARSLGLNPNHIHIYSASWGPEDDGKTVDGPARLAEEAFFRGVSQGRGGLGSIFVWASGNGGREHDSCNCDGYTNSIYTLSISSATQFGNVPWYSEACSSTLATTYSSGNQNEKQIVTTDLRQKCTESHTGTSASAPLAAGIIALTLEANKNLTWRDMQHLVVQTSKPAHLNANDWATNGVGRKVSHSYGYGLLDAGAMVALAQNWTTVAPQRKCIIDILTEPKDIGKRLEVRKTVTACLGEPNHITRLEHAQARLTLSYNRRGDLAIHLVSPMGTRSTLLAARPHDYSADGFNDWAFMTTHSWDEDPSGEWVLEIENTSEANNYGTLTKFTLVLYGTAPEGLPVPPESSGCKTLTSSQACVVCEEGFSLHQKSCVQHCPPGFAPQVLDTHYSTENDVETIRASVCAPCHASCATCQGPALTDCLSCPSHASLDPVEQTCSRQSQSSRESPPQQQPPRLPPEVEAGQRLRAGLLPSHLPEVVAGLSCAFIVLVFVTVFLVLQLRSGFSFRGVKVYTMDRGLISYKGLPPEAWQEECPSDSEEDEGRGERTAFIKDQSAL
Outline: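 Fluorogenic cleavage of BOC-RVRR-AMC (2 microM final, Km ~15 µM) was monitored (ex 340, em 450 nm) at 37C after 15 min RT preincubation of 5 nM furin with compounds in HEPES pH 7.0 buffer with CaCl2 and Triton X-100. Percent inhibition was fitted to a 4-parameter Hill curve.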

[2] = tested on: Zika virus NS2B-NS3 protease (linked construct); assay: Confirmatory screen NINDS AMC qHTS for Zika virus inhibitors (AID 1347152); note: nearly all actives have a fitted effect of over 70% in size; note: potency is the fitted concentration of half-maximal effect;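 for activity change, negative = inhibition: AMC fluorescence gain from cleaved Bz-Nle-KRR-AMC substrate over 15 min; top concentration of the series differs between compounds; 0% = no-inhibitor control and -100% = no-enzyme control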
Outline: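 Linked NS2B-NS3 protease, 1 nM, in 10 mM Tris-HCl pH 8.0, 0.01% Tween 20; compounds preincubated 15 min at room temperature. Nle-KRR-AMC 10 microM (Km 18.3 µM); 15-min fluorescence change (340/450 nm) fitted to 4-parameter Hill.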

[3] = tested on: Zika virus NS2B-NS3 protease (unlinked complex); assay: Confirmatory screen GU AMC qHTS for Zika virus inhibitors (AID 1347153); note: nearly all actives have a fitted effect of over 70% in size;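 for Potency: enzyme at 25 nM with substrate at 10 µM below its Km of 18.3 µM; potency is the fitted concentration of half-maximal effect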;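 for activity, negative = inhibition: percent inhibition with 0% = no inhibitor control and 100% = no enzyme control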
Outline: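 Noncovalent NS2B hydrophilic domain/NS3 protease complex (25 nM) in 10 mM Tris-HCl pH 8.0, 0.01% Tween 20 was preincubated 15 min at room temperature with compounds. Then 10 µM AMC substrate (Km 18.3 µM) was added; fluorescence was read over 15 min and fitted to a 4-parameter Hill equation.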

[4] = tested on: Zika virus NS2B-NS3 protease; assay: Primary screen GU AMC qHTS for Zika virus inhibitors (AID 1347154); note: nearly all actives have a fitted effect of over 70% in size; note: potency is the fitted concentration of half-maximal effect;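 for activity change, negative = inhibition: 0% = no-inhibitor control and -100% = no-enzyme control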
Outline: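 Fluorogenic AMC-substrate cleavage by noncovalent NS2B-NS3 protease complex (25 nM, pH 8.0 Tris buffer with Tween 20) followed for 15 minutes at room temperature (~20% conversion). Percent inhibition from ex340/em450 signal change, fitted by 4-parameter Hill equation.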

[5] = Confirmatory screen NINDS Rhodamine qHTS for Zika virus inhibitors (AID 1347161); note: nearly all actives have a fitted effect of over 60% in size; note: potency is the fitted concentration of half-maximal effect;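 for activity change, negative = inhibition: purified Zika NS2B-NS3 protease with linked NS2B cofactor domain and Rhodamine110 peptide substrate; series mostly up to about 110 µM; plate controls were no-inhibitor control for no effect and no-enzyme control for full effect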
Outline: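 Rhodamine110-peptide cleavage (1.5 µM substrate) by 25 nM linked NS2B-NS3 enzyme at pH 8.0 (Tris, Tween 20), after 15 min RT preincubation with compounds; 15-min fluorescence change normalized to controls and Hill-fitted.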

[6] = Vero cells viability qHTS for Zika virus inhibitors (AID 1347167); note: % is set by controls: 0 for no effect and ±100 for the full control effect
Outline: (§1)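 Compounds were tested in concentration series on cells grown in DMEM containing 4% FBS. After 24 to 48 hours, cellular ATP was measured by luminescence with CellTiter Glo.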

[7] = HepG2 cells viability qHTS for Zika virus inhibitors (AID 1347168); note: % is set by controls: 0 for no effect and ±100 for the full control effect
Outline: as §1

[8] = qHTS to identify inhibitors of the type 1 interferon - major histocompatibility complex class I in skeletal muscle: primary screen against the NCATS Mechanism Interrogation Plate v5.0 (MIPE) Libary (AID 1347411); note: nearly all actives have a fitted effect of over 65% in size; note: potency is the fitted concentration of half-maximal effect;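 for activity change, negative = inhibition: plate controls were vehicle for no effect and reference inhibitor for full effect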
Outline: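 Cells were genome-edited human myoblasts carrying a HiBit tag on endogenous HLA-B. They were treated with IFN-beta (4.0 ng/ml) and titrated compounds (top 46 uM) for 24 hrs before lytic HiBiT detection.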

[9] = tested on: Zika virus NS2B-NS3 protease (linked); assay: 384 well plate NINDS AMC confirmatory qHTS for Zika virus inhibitors (AID 1347163); note: nearly all actives have a fitted effect of over 50% in size; note: potency is the fitted concentration of half-maximal effect;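 for activity change, negative = inhibition: linked protease at 5 30 or 60 nM final depending on run; fluorescence of AMC released from Ac-VKTGKR-AMC peptide cleaved by the protease; top concentration of the series differs between compounds; 0% = no-inhibitor control and -100% = no-enzyme control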
Outline: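 Linked protease 5/30/60 nM final; cpds up to 1 mM final, ~15 min preinc. Substrate Ac-VKTGKR-AMC 30 microM final. RT, dark, 25 min; FI ex 355/em 460; normalized to no-enzyme/no-inhibitor ctrls.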

[10] = tested on: Zika virus NS2B-NS3 protease (linked construct); assay: 384 well plate NINDS Rhodamine confirmatory qHTS for Zika virus inhibitors (AID 1347164);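 note: fluorescence from protease cleavage of Ac-LKRR-rhodamine 110 substrate; nearly all actives have a fitted effect of over 65% in size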; note: potency is the fitted concentration of half-maximal effect;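 for activity change, negative = inhibition: top concentration of the series differs between compounds; plate controls were no-inhibitor control for no effect and no-enzyme control for full effect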
Outline: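 Linked NS2B-NS3 protease (final 5, 30 or 60 nM) preincubated ~15 minutes with compounds, then 10 microM Ac-LKRR-Rhodamine 110 added. Fluorescence (485/538 nm) read after 25 minutes at room temperature, normalized to no-enzyme and no-inhibitor controls.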

[11] = Tertiary RLuc qRT-PCR qHTS assay for Zika virus inhibitors (AID 1347169); note: nearly all actives have a fitted effect of over 55% in size; for activity change, negative = inhibition: top concentration of the series differs between compounds; % is set by controls: 0 for no effect and ±100 for the full control effect
Outline: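 Vero cells (1,000/well) infected with recombinant ZIKV-RLuc (Cambodian) at MOI 1-2 after compound addition, 48-72 hrs at 37 degrees C. Live-cell Renilla luciferase substrate added; luminescence read after 1-1.5 hrs.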

[12] = ZIKV-mCherry secondary qHTS for Zika virus inhibitors (AID 1347158); note: top concentration of the series differs between compounds
Outline: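 After overnight seeding at 37 °C, Vero cells receive compound and then ZIKV-mCherry (MOI 1). Following 48-72 h infection, cells are fixed, counterstained with Hoechst, and imaged; percent infected cells is derived from an mCherry intensity cut-off of 450 RFU.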

[13] = Confirmatory screen GU Rhodamine qHTS for Zika virus inhibitors qHTS (AID 1347157)
Outline: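 A qHTS format was used, with compound concentrations ranging up to 114 microM. Each compound was preincubated with 25 nM NS2B-NS3 protease, and the substrate was then added at 1.5 microM. Curves were fitted with a 4-parameter Hill model.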

[14] = tested on: Zika virus NS2B-NS3 protease (unlinked complex); assay: Primary screen GU Rhodamine qHTS for Zika virus inhibitors: Unlinked NS2B-NS3 protease assay (AID 1347159); note: nearly all actives have a fitted effect of over 60% in size; note: potency is the fitted concentration of half-maximal effect
Outline: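 Noncovalent NS2B hydrophilic domain–NS3 protease domain complex (25 nM) preincubated 15 min at room temperature with compounds (up to 114 microM) in 10 mM Tris-HCl pH 8.0, 0.01% Tween 20; 1.5 microM Rhodamine110 substrate added, fluorescence change over 15 min fitted to Hill equation.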

[15] = tested on: Zika virus NS2B-NS3 protease (linked construct); assay: Primary screen NINDS Rhodamine qHTS for Zika virus inhibitors (AID 1347160); note: % is set by controls: 0 for no effect and ±100 for the full control effect; nearly all actives have a fitted effect of over 55% in size
Outline: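 Purified linked NS2B-NS3 protease (NS2B hydrophilic domain joined to NS3 protease by flexible linker), 25 nM in 10 mM Tris-HCl pH 8.0, 0.01% Tween 20. Compounds titrated, 15 min preincubation at room temperature; 1.5 microM Rhodamine110 substrate, FITC fluorescence change over 15 min.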

[16] = tested on: Zika virus NS2B-NS3 protease (unlinked); assay: Optimization of GU AMC qHTS for Zika virus inhibitors: Unlinked NS2B-NS3 protease assay (AID 1347151);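 note: series mostly up to about 52 µM; 0% = no-inhibitor control and -100% = no-enzyme control; nearly all actives have a fitted effect of over 80% in size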
Outline: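 Noncovalent NS2B hydrophilic domain–NS3 protease complex (25 nM final) in 10 mM Tris-HCl pH 8.0, 0.01% Tween 20; AMC substrate, room temperature 15 min (~20% conversion); fluorescence change normalized, 4-parameter Hill fit.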

[17] = qHTS to identify inhibitors of the type 1 interferon - major histocompatibility complex class I in skeletal muscle: primary screen against the NCATS Pharmaceutical Collection (AID 1347407);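 note: luminescence of HiBiT knocked into endogenous HLA-B as interferon-induced MHC class I level; % is set by controls: 0 for no effect and ±100 for the full control effect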
Outline: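 Immortalized human myoblasts (C25cl48) with HiBiT knocked into endogenous HLA-B*08:01 were stimulated with 4.0 ng/ml IFN-beta and treated with compounds ([…] top 46 uM) for 24 hrs at 37 C. HiBiT lytic luminescence read.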

[18] = target: Protein phosphatase 1D (Homo sapiens) (UniProt O15297); assay: RapidFire Mass Spectrometry qHTS Assay for Modulators of WT P53-Induced Phosphatase 1 (WIP1) (AID 1347424);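 note: amount of dephosphorylated VEPPL-S-QETFS peptide product formed by WIP1; potency is the fitted concentration of half-maximal effect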
Protein phosphatase 1D (Homo sapiens), sequence (O15297 whole entry, looked up): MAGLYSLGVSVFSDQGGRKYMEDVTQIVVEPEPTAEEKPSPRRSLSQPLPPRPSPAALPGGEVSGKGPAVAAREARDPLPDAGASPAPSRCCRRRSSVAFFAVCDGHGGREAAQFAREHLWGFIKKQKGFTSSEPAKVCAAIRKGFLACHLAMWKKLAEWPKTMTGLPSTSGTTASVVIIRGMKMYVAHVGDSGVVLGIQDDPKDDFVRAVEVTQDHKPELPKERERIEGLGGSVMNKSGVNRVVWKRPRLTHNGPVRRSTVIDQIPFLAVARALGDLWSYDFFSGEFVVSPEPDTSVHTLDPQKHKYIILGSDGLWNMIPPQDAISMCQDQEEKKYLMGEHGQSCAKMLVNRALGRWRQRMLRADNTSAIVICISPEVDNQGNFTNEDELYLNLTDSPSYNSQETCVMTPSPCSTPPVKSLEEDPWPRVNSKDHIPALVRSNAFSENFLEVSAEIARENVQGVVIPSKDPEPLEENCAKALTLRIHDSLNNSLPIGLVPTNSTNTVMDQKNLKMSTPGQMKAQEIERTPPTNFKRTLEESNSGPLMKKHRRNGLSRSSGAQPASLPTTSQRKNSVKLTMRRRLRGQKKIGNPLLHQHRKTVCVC
Outline: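 10 nM WIP1 + cpd, 1 h RT; + 2 uM VEPPL-pS-QETFS, 5 min RT; stop 0.5% formic acid; labelled product standard 1 uM; RapidFire MS. Buffer 50 mM Tris pH 7.5, 30 mM MgCl2, 1 mM TCEP.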

COc1ccc(-c2ccc3ncc4c(c3c2)n(-c2ccc(N3CCNCC3)c(C(F)(F)F)c2)c(=O)n4C)cn1
inactive: activity change, negative = inhibition [1] -10.9% [at 5.45 µM] | activity change, negative = inhibition [2] -9% [at 5.51 µM] | activity, negative = inhibition [3] -4.48% [at 5.51 µM] | activity change, negative = inhibition [5] 14.2% [at 12.7 µM] | activity change, negative = cytotoxicity [6] -1.62% [at 4.93 µM] | activity change, negative = cytotoxicity [7] -5.65% [at 4.93 µM]
active: Potency [4] 21.5 µM | Potency [8] 0.147 µM

O=C(Nc1ccccc1)Nc1ccc(-c2ccc(C(=O)[C@H]3CCC[C@H]3C(=O)O)cc2)cc1
inactive: Potency [9] | outcome [6] | outcome [7] | Potency [11]
active: Potency [1] 34 µM | Potency [2] 24.1 µM | Potency [3] 24.1 µM | Potency [5] 3.92 µM | Potency [10] 14.1 µM

COc1ccc2c(c1)CC[C@H]1[C@@H]2CC[C@]2(C)[C@@H](NCCCCCCN3C(=O)C=CC3=O)CC[C@H]12
inactive: Potency [4]

O=c1cc(-c2ccc(O)c(O)c2)oc2cc(O)cc(O)c12
active: Potency [5] 28.2 µM | Potency [9] 70.8 µM
inactive: Potency [1] | Potency [4] | outcome [12] | Potency [10] | activity change, negative = inhibition [11] 46.1% [at 3.57 µM]

Cc1nc(C(=O)NCC(=O)O)c(O)c2ccc(Oc3ccccc3)cc12
inactive: Potency [15] | outcome [6] | outcome [7] | Potency [11] | Potency [8]
active: Potency [2] 21.5 µM | Potency [4] 21.5 µM | Potency [13] 44.1 µM | Potency [14] 22.4 µM | Potency [5] 34.9 µM

OC(c1cc(C(F)(F)F)nc2c(C(F)(F)F)cccc12)C1CCCCN1 (centres undefined)
inactive: outcome [16] | Potency [4] | outcome [6]
active: Potency [1] 0.961 µM | Potency [11] 16.5 µM

O=C(O)Cc1cccc(OCCCN(Cc2cccc(C(F)(F)F)c2Cl)CC(c2ccccc2)c2ccccc2)c1
active: Potency [1] 7.62 µM | Potency [2] 19.2 µM | Potency [3] 17.1 µM | Potency [5] 1.56 µM | Potency [10] 28.2 µM
inactive: outcome [7] | Potency [8]

CC(=O)OCC(=O)[C@@]12OC(C)(C)O[C@H]1C[C@H]1[C@@H]3C[C@H](F)C4=CC(=O)C=C[C@]4(C)[C@@]3(F)[C@@H](O)C[C@@]12C
inactive: Potency [4]

CO[C@H]1/C=C\O[C@@]2(C)Oc3c(C)c(O)c4c(O)c(c5c(nc6cc(C)ccn65)c4c3C2=O)NC(=O)C(C)=CC=C[C@H](C)[C@H](O)[C@@H](C)[C@@H](O)[C@@H](C)[C@H](OC(C)=O)[C@H]1C
inactive: Potency [4]

O=C(c1ccc(F)c(F)c1Nc1ccc(I)cc1F)N1CC(O)([C@H]2CCCCN2)C1
inactive: Potency [4]

CCCCOCCOc1nc(-c2ccc(C(=O)O)c(F)c2)sc1C
inactive: outcome [6] | outcome [7] | Potency [11] | Potency [8]
active: Potency [1] 12.1 µM | Potency [2] 19.2 µM | Potency [3] 12.1 µM | Potency [5] 49.3 µM

Fc1ccc(C(c2ccc(F)cc2)N2CCN(CC=Cc3ccccc3)CC2)cc1
inactive: Potency [1] | Potency [2] | Potency [3] | Potency [5] | outcome [6]

CC1=C[C@@H]2[C@@H]([C@@H](O)C[C@@]3(C)[C@H]2C[C@@H](C)[C@]3(O)C(=O)CO)[C@@]2(C)Cc3cnn(-c4ccccc4)c3C=C12
inactive: Potency [4]

CN1c2ccccc2C(=O)N2CCc3c([nH]c4ccccc34)C21 (centres undefined)
inactive: Potency [4]

O=C(Nc1cccc2c(=O)cc(-c3nn[nH]n3)oc12)c1ccc(OCCCCc2ccccc2)cc1
inactive: outcome [6] | outcome [7] | outcome [17]
active: Potency [1] 30.4 µM | Potency [2] 5.41 µM | Potency [3] 6.81 µM | Potency [4] 8.91 µM | Potency [5] 1.75 µM | Potency [9] 28.2 µM | Potency [18] 15.8 µM

CCOC(=O)N1CCN([N+]([O-])=NOc2cc(ON=[N+]([O-])N3CCN(C(=O)OCC)CC3)c([N+](=O)[O-])cc2[N+](=O)[O-])CC1
inactive: Potency [4]

CCCCC(C=O)NC(=O)C(CC(C)C)NC(=O)OCc1ccccc1 (centres undefined)
inactive: Potency [4]

c1cc(OCCN2CCCCC2)cc(-c2n[nH]c3ccc(-c4ncn[nH]4)cc23)c1
inactive: Potency [14] | Potency [15] | Potency [5] | outcome [6] | outcome [7] | Potency [11] | Potency [8]
active: Potency [1] 21.5 µM | Potency [2] 24.1 µM | Potency [4] 24.1 µM

N=C1SC(=Cc2ccc(-c3ccc4c(c3)C(=O)NC4=O)o2)C(=O)N1c1ccc(Br)cc1
inactive: Potency [4]

N#CC1(c2cccc(C(=O)Nc3cc(Oc4ccc5nc(NC(=O)C6CC6)sc5n4)ccc3F)c2Cl)CC1
inactive: Potency [1] | Potency [2] | Potency [3] | Potency [15] | outcome [6] | outcome [7] | Potency [8]
active: Potency [4] 21.5 µM | Potency [13] 22.1 µM | Potency [14] 22.4 µM | Potency [10] 50.1 µM

From PubChem BioAssay (NCATS)
